# VP16 counter – VP16 counterscreen qHTS for inhibitors of ROR gamma transcriptional activity; Drosophila S2 Gal4-VP16 UAS-luciferase, luminescence, 20 h; Potency, µM (series often up to 53.6 µM), for the others: at the highest dose activity, negative = inhibition, most hits filed as inhibitors; 3.5% of 310,000 active; AID 2546, 2010;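 further: Gal4-VP16 expression switched on by copper sulfate through the metallothionein promoter; potency means the concentration at half of the fitted maximal effect; on the % scale 0 is the no-effect control and ±100 the full control effect; nearly all actives have a fitted effect of over 50% in size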
# SW480 rereplic – A quantitative high throughput screen for small molecules that induce DNA re-replication in SW480 colon adenocarcinoma cells. 1.8% of 340,000 active. SW480 DNA re-replication, Hoechst DNA content imaging, 48 h. Potency, µM (top dose mostly 46.1 µM), inactives show at the top dose re-replication activation, usual class: activators; further: potency means the concentration at half of the fitted maximal effect; % of control where 0% means no effect; nearly all actives have a fitted effect of over 55% in size
#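 First, 250 cells per well were seeded. Next, compound or vehicle (23 nL) was pinned in, plates sat 48 hr at 37 C. Finally Hoechst was added for 40 min before fluorescence scanning.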
# MCF10A rereplic – A quantitative high throughput screen for small molecules that induce DNA re-replication in MCF 10a normal breast cells; MCF 10A DNA re-replication, Hoechst nuclear intensity, 48 h; Potency, µM (titrated, usually from 46.1 µM), for inactives: at the highest dose activity, positive = re-replication, actives largely listed as activators; 2.9% of 350,000 active; AID 624296, 2012; further: potency means the concentration at half of the fitted maximal effect; % of control where 0% means no effect; nearly all actives have a fitted effect of over 50% in size
# Chronic BCR inh – qHTS Assay to Find Inhibitors of Chronic Active B-Cell Receptor Signaling. Potency, µM (titrated, usually from 46.1 µM), without a hit: top-dose activity change, negative = inhibition, hits mostly inhibitors. 0.05% of 340,000 active. ABC-DLBCL IkBa-CBG/CBR reporter, luminescence ratio, 4 h; active means well fitted inhibition curve with a large enough effect in the signal ratio, with a control signal flat, not every such curve was filed as active; inconclusive means small, poorly fitted or top-dose-only effect, or effect the other way, or a change in a side signal; the % refers to the signal ratio;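 further: potency means the concentration at half of the fitted maximal effect; plate controls were basal doxycycline-induced cells for no effect and cells given 10 µM MG132 for full effect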
#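 TMD8 human ABC-DLBCL cells with doxycycline-inducible IκBα–green luciferase fusion and unfused red luciferase, in 0.5% FBS medium; compounds up to 46 uM, 4 h at 37C. Green/red luminescence ratio, filter-overlap corrected, fitted to concentration-response curves.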
# Giardia killer – Small Molecules that selectively kill Giardia lamblia: qHTS; AID 540267, 2011; 0.15% of 340,000 active; activity change, % at 7.66 µM, hits read low; Giardia lamblia trophozoite viability; in the data active means activity change below about -80%; inconclusive means between about -30% and that limit;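 further: parasites exposed to compound for two days anaerobically before the ATP read; on the % scale 0 is the no-effect control and ±100 the full control effect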
#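 Giardia trophozoites, 100 cells per well, were exposed to compounds for 48 hrs at 37 deg C under anaerobic conditions; viability was then read as ATP content by bioluminescence after 15-30 min at room temperature.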
# RORg inh – qHTS for inhibitors of ROR gamma transcriptional activity; 5.4% of 310,000 active; Drosophila S2 Gal4-RORgamma UAS-luciferase reporter, 20 h; Nuclear receptor ROR-gamma (Mus musculus), P51450; Potency, µM (doses to about 53.6 µM), inactives show at the highest dose activity change, negative = inhibition, hits mostly inhibitors; further: potency means the concentration at half of the fitted maximal effect; on the % scale 0 is the no-effect control and ±100 the full control effect; nearly all actives have a fitted effect of over 60% in size
# Target sequence (P51450 whole entry, looked up, the tested form may be a part): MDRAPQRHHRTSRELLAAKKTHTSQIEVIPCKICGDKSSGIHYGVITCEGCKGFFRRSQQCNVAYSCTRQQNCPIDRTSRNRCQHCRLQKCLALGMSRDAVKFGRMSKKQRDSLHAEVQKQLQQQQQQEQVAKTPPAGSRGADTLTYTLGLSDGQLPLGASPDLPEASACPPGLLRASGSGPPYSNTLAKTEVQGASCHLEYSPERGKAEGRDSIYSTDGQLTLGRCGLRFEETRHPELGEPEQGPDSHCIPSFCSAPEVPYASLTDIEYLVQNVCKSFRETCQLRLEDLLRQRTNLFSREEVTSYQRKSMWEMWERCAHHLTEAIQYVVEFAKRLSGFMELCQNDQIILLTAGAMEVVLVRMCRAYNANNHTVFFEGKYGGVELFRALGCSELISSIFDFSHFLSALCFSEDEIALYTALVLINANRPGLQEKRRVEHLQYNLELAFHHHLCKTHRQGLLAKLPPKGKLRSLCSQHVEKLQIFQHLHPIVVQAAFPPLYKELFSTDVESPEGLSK
#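 ROR gamma transcriptional activity was tracked as Gal4-UAS luciferase output in stably transfected Drosophila Schneider cells, with compound added 1 hr before 700 uM copper sulfate induction and a 20 hr ambient-temperature incubation.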
# * = called active by the depositor; u = inconclusive; x = not tested or not shown; [ ] = remark or other dose. Rows were chosen to be rich in hits. Some 8.3% of all compounds tested hit in one or more screens of this group. Unless noted, the call rests on the fitted dose curve; in most records, active means well fitted curve in the direction sought with a large enough effect; inconclusive means small, poorly fitted or top-dose-only effect, or another doubt; inactive means no such curve, though single readings can be large; an effect the other way counts as inactive or inconclusive.
SMILES,VP16 counter,SW480 rereplic,MCF10A rereplic,Chronic BCR inh,Giardia killer,RORg inh
Cc1ccc2nc(N3CCN(C(=O)c4ccc(F)cc4)CC3)c(C#N)cc2c1,u,-9.0%,12.0%,4.8%,4.1,u
C/C(=N\NC(=S)Nc1ccccc1C)c1ccc(O)cc1,u,-0.2%,2.0%,u,3.6,10µM*
COCCNc1nc(-c2ccccc2OC)nc2ccccc12,-25.4%,x,x,x,x,3.6%
O=C(c1cnccn1)N1CCC2(CC1)CN(c1cccc(-c3ccccc3)c1)C2,5.01µM*,x,x,x,x,-3.5%
COc1cccc(/C=C/c2ccc3cccc(O)c3n2)c1,11.2µM*,u,8.7%,u,-4.1,3.55µM*
CCOc1ccccc1N1CC(C(=O)Nc2ccccc2CC)CC1=O (centres undefined),10.9%,-14.4%,-13.5%,0.4%,-4.9,-1.0%
O=C(c1cccs1)N1N=C(c2ccccc2)CC1c1ccccc1O (centres undefined),-17.8%,u,u,u,2.7,-22.9%
O=C(N/N=C/c1c[nH]c2ccccc12)c1cc(-c2ccc3ccccc3c2)n[nH]1,u,11.6µM*,2.59µM*,u,24.3,u
Cc1cccc(Cn2cccc2/C=C2/C(=N)N3C=CSC3=NC2=O)c1,7.94µM*,-3.8%,5.9%,u,-3.5,8.91µM*
CSc1cccc(NC(=S)N(CCCN2CCC(C)CC2)Cc2cccs2)c1,7.8%[10 µM],23.5%,u,3.9%,-11.6,12.6µM*
CCOc1ccc(/C=N/N2C(C)CCCC2C)cc1 (centres undefined),-3.6%,-4.7%,5.5%,2.8%,6.3,-38.0%
Cc1ccc(COC(=O)Cc2coc3cc(O)ccc23)cc1,7.08µM*,12.2%,16.8%,u,3.9,5.62µM*
N#Cc1ccc(-c2nc3ccccc3c(=O)n2O)cc1,u,-19.2%,9.7%,5.9%,-22.5,15.8µM*
CCCn1nnc(NC(=S)NC(=O)Cc2ccccc2)n1,0.5%,u,-4.1%,u,-6.2,0.251µM*
CC1CCCN(CCC(=O)Nc2ccc(F)c(F)c2)C1 (centres undefined),5.5%,-0.7%,1.9%,-12.1%,0.3,-24.8%
Cc1ccc(/C=C2/NC(=O)N(c3ccccc3)C2=O)o1,u,0.7%,13.8%,u,-12.1,-43.5%
O=C(Nc1cc2c(=O)n(-c3ccc(Oc4ccccc4)cc3)ccc2oc1=O)c1ccccc1,-4.0%,u,5.17µM*,0.5%,-8.4,37.8%
CC(=O)c1sc(N/N=C\c2cccc(Br)c2)nc1C,u,10.6%,13µM*,u,-0.6,u
Cc1c(/C=N\NC(=O)c2cccc(F)c2)cnn1C,16.1%,-0.6%,-6.3%,u,-16.9,-1.5%
CCN(CC)S(=O)(=O)c1ccc(N2CCOCC2)c(NC(=O)c2cccc3c(=O)c(C)c(-c4ccccc4)oc23)c1,x,-0.4%,3.66µM*,x,57.7,x
CC(C)c1ccc(NC(=O)[C@H](NC(=O)[C@@H]2Cc3ccccc3CN2)c2ccccc2)cc1,-6.8%,u,20.6µM*,u,11.7,-2.7%
CCCc1ccc(-c2cc(C(=O)NC3=NCCS3)c3ccccc3n2)cc1,1.58µM*,-23.9%,u,-9.3%,u,1.78µM*
COc1ccccc1C1C([N+](=O)[O-])=CC([N+](=O)[O-])=CN1C (centres undefined),11.2µM*,u,-8.5%,u,-82.7*,u
O=C(O)CSc1cc(NS(=O)(=O)c2ccc(Cl)cc2)c2ccccc2c1O,u,u,23.1µM*,u,-19.0,-24.4%
CC(C)CN(C(=O)COC(=O)CCCc1c[nH]c2ccccc12)c1c(N)n(Cc2ccccc2)c(=O)[nH]c1=O,1.3%,-0.8%,20.9%,-9.9%,9.2,15.2%
SMILES,VP16 counter,SW480 rereplic,MCF10A rereplic,Chronic BCR inh,Giardia killer,RORg inh
c1ccc2c(C3=NNC(=NC4CCCCC4)SC3)c[nH]c2c1,-7.3%,u,7.3%,u,5.9,8.5%[10 µM]
CCC(CC)c1nn2c(N)c(/C=C3\C(C)=Nc4ccccc43)c(=O)nc2s1,3.6%,-5.8%,23.1µM*,-4.2%,12.1,-3.9%
O=C(N/N=C/c1cc(O)ccc1[N+](=O)[O-])c1ccc2c(c1)OCCO2,8.91µM*,2.1%,6.4%,u,-19.0,10µM*
Cc1ccc(-c2nc(CS(=O)(=O)CC(=O)NCCCN(Cc3ccccc3)C(C)C)c(C)o2)cc1,5.7%,-4.2%,u,u,0.8,10.0%
FC(F)(F)c1cccc(NC(=S)Nc2cccc(NC(=S)Nc3cccc(C(F)(F)F)c3)n2)c1,u,u,u,u,0.7,5.01µM*
O=C(NCc1cccnc1)C(=O)Nc1ccc2c(c1)OCO2,15.1%,-6.5%,-0.4%,u,17.5,22.0%
Cc1ccc2c3c([nH]c2c1C)-c1nonc1CC3,-29.1%,2.1%[9.22 µM],-4.4%,12.9%,-10.0,u
c1ccc2c(c1)ncn2Cc1nnc2sc(-c3ccncc3)nn12,2.2%,-4.5%,2.6%,-2.1%,-2.1,u
CC(C)[C@H](N)C(=O)OCC(CO)OCn1cnc2c(=O)[nH]c(N)nc21 (some centres undefined),3.9%,-2.5%,-3.9%,x,x,1.9%
Cc1cc(OCC(=O)NCCCN2CCOCC2)c2c(C)cc(=O)oc2c1,-9.2%,25.4%,-5.2%,-3.9%,-9.5,-4.4%
COc1cccc(NC(=O)CN(C)C(=O)c2ccc(COc3ccccc3)cc2)c1,x,14.0%,8.5%,-0.4%,16.7,x
COc1ccc(Cc2nc3ccccc3n2CC(=O)N/N=C/c2ccc(C)cc2O)cc1OC,6.31µM*,u,0.1%,-7.1%,0.0,3.55µM*
O=C(/C=C/Nc1ccc(F)cc1F)c1ccco1,7.08µM*,u,u,u,11.2,7.94µM*
Cc1ccc(S(=O)(=O)Nc2cccc(C(=O)NCC(c3ccc(F)cc3)N3CCOCC3)c2)cc1 (centres undefined),x,-12.9%,-12.2%,-5.9%,32.9,x
CCCC[C@@H]1CNC(=S)N1CCc1cccc2ccccc12,4.47µM*,-9.2%,u,2.4%,-11.5,1.58µM*
N#Cc1cc(-c2ccc(Cl)cc2)cnc1Sc1ccc(F)cc1,-0.7%,8.6%,14.6µM*,17.4%,-9.9,-4.6%
CCCn1c(NCc2cc(OC)ccc2OC)nc2ccccc21,11.2µM*,4.7%,1.4%,-0.5%,14.7,5.01µM*
O=C(O)C1CCC(N2C(=O)C3C4CCC(C4)C3C2=O)CC1 (centres undefined),-1.6%,-14.3%,-2.1%,-2.7%,-3.0,-18.4%
Cc1cc(=O)n2[nH]c(C)c(-c3ccc(Cl)cc3)c2n1,15.8µM*,0.0%,-3.5%,u,-1.6,7.08µM*
COc1ccc(-c2c(C#Cc3ccc(N(C)C)cc3)c3ccccc3n2C)cc1,x,u,u,u,6.2,x
CCOC(=O)c1cc2sccc2n1Cc1ccccc1,-3.8%,-2.5%,14.0%,u,-2.7,4.8%

# Screening results from PubChem.
